Measurements: PubChem BioAssay (Tox21)
“And” between values parts separate entries of the source, which are not always exact repeats. Identical values can stand only once. Results filed as inconclusive are left out. A call without a number means that no potency is given here. A structure can be active in one record and inactive in another. The source made the active and inactive calls. Unless noted, the call rests on the fitted dose curve; in most records, active means well fitted curve in the direction sought with a large enough effect in the repeat runs; inconclusive means weak or mixed curves; inactive means no such curve, though single readings can be large; an effect the other way counts as inactive or inconclusive.

How the values were obtained:
[1] = A CellTox Green Cytotoxicity Assay to monitor cytotoxicity in HEK293 cells - 32 hour (AID 1224881); further: nearly all actives have a fitted effect of over 40% in size; further: potency means the concentration at half of the fitted maximal effect
Method in brief: (§1)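 Cells (HEK293, 600/well) and dye reagent are dispensed together. After 5 h at 37 C, 23 nL compound is pinned in. Plates stay at 37 C for 40 h with fluorescence read at 0h, 8h, 16h, 24h, 32h and 40h.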

[2] = A CellTox Green Cytotoxicity Assay to monitor cytotoxicity in HepG2 cells - 0 hour (AID 1224882); further: nearly all actives have a fitted effect of over 35% in size; further: potency means the concentration at half of the fitted maximal effect
Method in brief: (§2)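 Cells and non-lytic dye reagent are dispensed together (600 HepG2 cells/well) and incubated 5 h before DMSO compound transfer. Kinetic fluorescence is then recorded in the same wells during 40 h at 37 C.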

[3] = A CellTox Green Cytotoxicity Assay to monitor cytotoxicity in HepG2 cells - 32 hour (AID 1224883); further: nearly all actives have a fitted effect of over 50% in size; further: potency means the concentration at half of the fitted maximal effect
Method in brief: as §2

[4] = A CellTox Green Cytotoxicity Assay to monitor cytotoxicity in HEK293 cells - 8 hour (AID 1224884); further: nearly all actives have a fitted effect of over 35% in size; further: potency means the concentration at half of the fitted maximal effect
Method in brief: as §1

[5] = qHTS RealTime-Glo MT Cell Viability Assay in HepG2 cells - 16 hour (AID 1224885); further: nearly all actives have a fitted effect of over 50% in size; further: potency means the concentration at half of the fitted maximal effect
Method in brief: (§3)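 HepG2 suspension premixed with RealTime-Glo reagents is plated at 600 cells per well and left 5 h at 37 C/5% CO2. Compounds in DMSO then go in, and bioluminescence reflecting viable cell number is recorded over 40 h.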

[6] = qHTS RealTime-Glo MT Cell Viability Assay in HEK293 cells - 24 hour (AID 1224886); further: nearly all actives have a fitted effect of over 50% in size; further: potency means the concentration at half of the fitted maximal effect
Method in brief: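 Reads taken at 0, 8, 16, 24, 32 and 40 h from the same wells. HEK293 cells (600/well) carried RealTime-Glo reagents from seeding, with compound added after a 5 h settle at 37 C.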

[7] = A CellTox Green Cytotoxicity Assay to monitor cytotoxicity in HEK293 cells - 16 hour (AID 1224888); further: nearly all actives have a fitted effect of over 35% in size; further: potency means the concentration at half of the fitted maximal effect
Method in brief: as §1

[8] = qHTS RealTime-Glo MT Cell Viability Assay in HepG2 cells - 0 hour (AID 1224889); further: nearly all actives have a fitted effect of over 50% in size
Method in brief: as §3

[9] = A CellTox Green Cytotoxicity Assay to monitor cytotoxicity in HepG2 cells - 8 hour (AID 1224890); further: nearly all actives have a fitted effect of over 45% in size; further: potency means the concentration at half of the fitted maximal effect
Method in brief: as §2

[10] = qHTS assay to identify small molecule antagonists of the estrogen receptor alpha (ER-alpha) signaling pathway using the BG1 cell line in the presence of 0.1 nM 17-beta-estradiol - cell viability counter screen (AID 1259241); further: nearly all actives have a fitted effect of over 40% in size
Method in brief: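 CellTiter-Fluor read (30 min, 37C) on ER-alpha/ERE-luc VM7Luc4E2 cells; 22 hr compound treatment; agonist 0.1 nM E2 final; same-well multiplex.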

[11] = qHTS assay to identify small molecule antagonists of the androgen receptor (AR) signaling pathway using the MDA cell line in the presence of 0.5 nM R1881 - cell viability counter screen (AID 1259242); further: nearly all actives have a fitted effect of over 45% in size; further: potency means the concentration at half of the fitted maximal effect
Method in brief: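 Steps: plate MDA-kb2 cells, rest 5 hr at 37C without CO2; pin in compounds in DMSO; add R1881 to 0.5 nM final; incubate 16 hr; add CellTiter-Fluor, 30 min; read fluorescence.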

[12] = molecular target: Androgen receptor (Homo sapiens) (UniProt P10275); assay: qHTS assay to identify small molecule antagonists of the androgen receptor (AR) signaling pathway using the MDA cell line in the presence of 0.5 nM R1881 (AID 1259243); further: nearly all actives have a fitted effect of over 50% in size; further: potency means the concentration at half of the fitted maximal effect
Chain of Androgen receptor (Homo sapiens) (P10275 whole entry, looked up): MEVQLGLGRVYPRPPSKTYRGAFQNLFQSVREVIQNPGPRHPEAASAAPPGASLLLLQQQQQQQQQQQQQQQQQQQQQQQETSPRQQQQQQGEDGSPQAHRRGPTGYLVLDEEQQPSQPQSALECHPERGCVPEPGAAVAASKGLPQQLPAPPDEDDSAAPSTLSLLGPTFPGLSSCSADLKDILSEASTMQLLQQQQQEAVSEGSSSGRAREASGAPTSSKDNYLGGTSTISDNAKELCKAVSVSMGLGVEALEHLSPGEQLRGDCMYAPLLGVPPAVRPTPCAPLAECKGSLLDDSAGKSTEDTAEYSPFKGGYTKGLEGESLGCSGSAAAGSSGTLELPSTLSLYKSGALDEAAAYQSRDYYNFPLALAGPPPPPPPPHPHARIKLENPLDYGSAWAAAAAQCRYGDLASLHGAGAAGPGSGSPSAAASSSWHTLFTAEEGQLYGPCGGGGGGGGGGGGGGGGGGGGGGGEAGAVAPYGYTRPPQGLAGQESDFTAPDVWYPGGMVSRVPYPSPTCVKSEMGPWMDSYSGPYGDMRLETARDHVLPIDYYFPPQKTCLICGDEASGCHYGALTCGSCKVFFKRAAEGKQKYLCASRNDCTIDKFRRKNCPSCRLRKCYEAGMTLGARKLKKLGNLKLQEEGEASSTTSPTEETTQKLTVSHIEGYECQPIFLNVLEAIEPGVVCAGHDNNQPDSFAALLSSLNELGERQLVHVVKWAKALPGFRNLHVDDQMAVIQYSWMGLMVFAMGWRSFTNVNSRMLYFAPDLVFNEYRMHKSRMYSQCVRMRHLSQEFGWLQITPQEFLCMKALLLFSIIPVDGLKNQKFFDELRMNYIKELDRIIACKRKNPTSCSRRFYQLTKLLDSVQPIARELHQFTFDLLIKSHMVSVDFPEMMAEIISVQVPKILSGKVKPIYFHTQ
Method in brief: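 Stably transfected MDA-kb2 cells express luciferase from an MMTV promoter bearing both AR and GR response elements. Compounds plus 0.5 nM R1881 (final) were incubated 16 hr at 37C without CO2, then luminescence measured.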

[13] = molecular target: Estrogen receptor (Homo sapiens) (UniProt P03372); assay: qHTS assay to identify small molecule antagonists of the estrogen receptor alpha (ER-alpha) signaling pathway using the BG1 cell line in the presence of 0.1 nM 17-beta-estradiol (AID 1259244); further: nearly all actives have a fitted effect of over 50% in size; further: potency means the concentration at half of the fitted maximal effect
Chain of Estrogen receptor (Homo sapiens) (P03372 whole entry, looked up): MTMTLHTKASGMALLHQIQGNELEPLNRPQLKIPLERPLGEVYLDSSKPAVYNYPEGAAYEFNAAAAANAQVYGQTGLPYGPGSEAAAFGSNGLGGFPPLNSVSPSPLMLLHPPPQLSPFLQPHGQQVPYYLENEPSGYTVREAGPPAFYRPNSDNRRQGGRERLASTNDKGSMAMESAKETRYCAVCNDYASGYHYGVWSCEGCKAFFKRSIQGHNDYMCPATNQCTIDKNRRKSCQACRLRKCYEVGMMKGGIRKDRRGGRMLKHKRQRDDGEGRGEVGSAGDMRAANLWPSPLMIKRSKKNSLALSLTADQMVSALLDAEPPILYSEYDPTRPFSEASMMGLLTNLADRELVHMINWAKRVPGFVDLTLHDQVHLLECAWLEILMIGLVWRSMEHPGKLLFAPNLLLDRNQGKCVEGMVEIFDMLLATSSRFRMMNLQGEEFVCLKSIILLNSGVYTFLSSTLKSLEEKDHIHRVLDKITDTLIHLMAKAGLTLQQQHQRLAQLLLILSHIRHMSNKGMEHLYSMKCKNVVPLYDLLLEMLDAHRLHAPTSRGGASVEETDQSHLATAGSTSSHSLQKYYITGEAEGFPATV
Method in brief: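 Antagonist mode: compounds in DMSO are pinned onto VM7Luc4E2 reporter cells, 0.1 nM final 17beta-estradiol is added, and after 22 h at 37C luciferase luminescence is measured with ONE-Glo.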

[14] = qHTS assay to identify small molecule HDAC inhibitors (AID 1259364);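 further: wild-type HCT-116 cells with endogenous class I/II HDAC activity; top concentration of the series differs between compounds; nearly all actives have a fitted effect of over 45% in size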
Method in brief: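 Cells (HCT-116, wild type) are seeded at 1,500 per well, incubated overnight, treated with compound in DMSO for 2 hr, then developed with HDAC-Glo I/II reagent for 30 min at room temperature.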

[15] = qHTS assay to identify small molecule HDAC inhibitors - cell viability counter screen (AID 1259365)
Method in brief: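 To flag cytotoxic hits, 1,500 wild-type HCT-116 cells per well, plated the day before, receive test compounds for 2hr at 37 C before CellTiter-Glo reagent and a luminescence read.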

[16] = qHTS assay to identify small molecule agonists of the sonic hedgehog signaling (Shh) pathway - cell viability counter screen (AID 1259366); further: nearly all actives have a fitted effect of over 50% in size; further: potency means the concentration at half of the fitted maximal effect
Method in brief: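 Fluorescence from CellTiter-Fluor reports live cells in this counter screen. NIH/3T3-derived Gli1-Luc reporter cells receive test compounds for 24hr at 37C; reagent goes in at 23hr.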

[17] = qHTS assay to identify small molecule antagonists of the sonic hedgehog signaling (Shh) pathway - cell viability counter screen (AID 1259367); further: nearly all actives have a fitted effect of over 55% in size; further: potency means the concentration at half of the fitted maximal effect
Method in brief: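 Tox21 library chemicals were tested on a Gli1-Luc NIH/3T3 clone (2,000 cells/well) stimulated by conditioned medium; viability was quantified as fluorescence from CellTiter-Fluor reagent added at 23 hr.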

[18] = qHTS assay to identify small molecule agonists of the sonic hedgehog signaling (Shh) pathway (AID 1259368; calls by dose curve;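 further: NIH/3T3-derived 3T3Gli1-Luc cells carrying a stable Gli1-driven firefly luciferase reporter; series mostly up to about 92 µM; nearly all actives have a fitted effect of over 15% in size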)
Method in brief: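 Cells of a mouse NIH/3T3 clone stably expressing luciferase under the Gli1 transcriptional response element are exposed to test chemicals for 24 hr at 37 C. Pathway activation is detected as a rise in luminescence.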

[19] = qHTS RealTime-Glo MT Cell Viability Assay in HEK293 cells - 8 hour (AID 1224887); further: nearly all actives have a fitted effect of over 50% in size; further: potency means the concentration at half of the fitted maximal effect
Method in brief: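 Real-time viability in HEK293: signal arises when living cells convert a prosubstrate for NanoLuc in the medium, so luminescence tracks viable cell number. Compound (23 nL, DMSO) added 5 h post-seeding; kinetic reads at 0–40 h, 37 C.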

[20] = qHTS assay to identify small molecule phospholipidosis (PLD) inducers (AID 1259344; active means well fitted curve in the direction sought with a large enough effect; an effect the other way counts as inactive or inconclusive)
Method in brief: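 Image-based: LipidTOX Red pit count/intensity per well and per cell; HepG2, 24 h compound at 37 C, PFA fixation, Hoechst counterstain.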

SMILES | Potency [1] | Potency [2] | Potency [3] | Potency [4] | Potency [5] | Potency [6] | Potency [7] | Potency [8] | Potency [9] | Potency [10] | Potency [11] | Potency [12] | Potency [13] | Potency [14] | Potency [15] | Potency [16] | Potency [17] | Potency [18] | Potency [19] | Potency [20]
Cc1c2ccccc2c(C)c2c1ccc1ccccc12 | 43.6 µM (active) | inactive | inactive | inactive | inactive | 43.2 µM (active) and 21.9 µM (active) | inactive | inactive | inactive | inactive | inactive and 61.1 µM (active) | 48.1 µM (active) and 27.3 µM (active) | inactive and 4.33 µM (active) | inactive | inactive | inactive and 68.6 µM (active) | inactive and 61.1 µM (active) | inactive | – | –
NC(=O)c1cccc([N+](=O)[O-])c1 | inactive | inactive | inactive | inactive | inactive | inactive | inactive | – | inactive | inactive | inactive | inactive | inactive | inactive | inactive | inactive | inactive | inactive | inactive | –
C#C[C@]1(OC(C)=O)CC[C@H]2[C@@H]3CCC4=C/C(=N/O)CC[C@@H]4[C@H]3CC[C@@]21CC | inactive | inactive | inactive | inactive | inactive | 23.9 µM (active) | inactive | – | inactive | inactive | inactive | – | inactive | inactive | inactive | inactive | inactive | inactive | 21.3 µM (active) | inactive
CC1(C)CCC[C@]2(C)[C@H]3CC(=O)O[C@]3(C)CC[C@@H]12 | 49 µM (active) | inactive | inactive | inactive | inactive | inactive | – | – | inactive | – | inactive | – | inactive | inactive | inactive | inactive | – | inactive | inactive | –
Cc1cc(-n2nc3ccc(Cl)cc3n2)c(O)c(C(C)(C)C)c1 | inactive | inactive | inactive | inactive | inactive | inactive | inactive | inactive | inactive | inactive | inactive | – | – | inactive | inactive | inactive | inactive | – | inactive | inactive
Cc1cccc2cccnc12 | inactive | inactive | inactive | inactive | inactive | inactive | inactive | inactive | inactive | inactive | inactive | – | – | inactive | inactive | inactive | inactive | inactive | inactive | –
Nc1ccc(NCCO)c([N+](=O)[O-])c1 | inactive | inactive | inactive | inactive | inactive | inactive | inactive | inactive | inactive | – | – | – | – | inactive | inactive | – | – | inactive | inactive | –
c1ccc(SSc2ccccc2)cc1 | inactive | inactive | inactive | inactive | inactive | inactive | inactive | – | inactive | inactive | inactive | – | inactive | inactive | – | inactive | – | inactive | inactive | –
S=C([S-])NCCNC(=S)[S-].S=C([S-])NCCNC(=S)[S-].[Mn+2].[Zn+2] | inactive | inactive | inactive | inactive | inactive | – | inactive | inactive | inactive | inactive | inactive | – | – | inactive | inactive | – | inactive | inactive | inactive | –
O=C(O)c1ccc2cc(C(=O)O)ccc2c1 | inactive | inactive | inactive | inactive | inactive | inactive | inactive | – | inactive | inactive | inactive | – | inactive | – | inactive | inactive | inactive | inactive | inactive | –
CC(C)(C)c1ccc(C(O)CCCN2CCC(C(O)(c3ccccc3)c3ccccc3)CC2)cc1 (configuration not stated) | 8.49 µM (active) | inactive | 5.35 µM (active) | 21.3 µM (active) | 7.56 µM (active) | 5.35 µM (active) | 13.4 µM (active) | – | 15.1 µM (active) | – | 16.8 µM (active) | – | – | inactive | – | 26.6 µM (active) | inactive | inactive | 8.49 µM (active) | inactive
Nc1cc(Cl)c(O)c(Cl)c1 | inactive | inactive | inactive | inactive | inactive | – | inactive | inactive | inactive | inactive | inactive | inactive | inactive | – | inactive | – | – | inactive | 43.6 µM (active) | –
Cc1ccc(-c2ccccc2)cc1 | inactive | inactive | 43.6 µM (active) | inactive | inactive | – | inactive | inactive | 49 µM (active) | inactive | inactive | – | – | inactive | inactive | inactive | inactive | inactive | inactive | –
CCCC(=O)OCCc1ccccc1 | 49 µM (active) | 38.9 µM (active) | 43.6 µM (active) | 38.9 µM (active) | inactive | inactive | 43.6 µM (active) | inactive | 43.6 µM (active) | inactive | inactive | – | – | inactive | – | inactive | – | inactive | inactive | –
CCC(CC)C(C)CCOC(C)=O (configuration not stated) | inactive | inactive | inactive | inactive | inactive | inactive | inactive | – | inactive | inactive | inactive | – | – | inactive | – | inactive | inactive | inactive | inactive | –
